# Screening results as filed in PubChem BioAssay.
# Rows were chosen to be rich in hits. Some 2.4% of all compounds tested hit in one or more screens of this group.
# STAT1 inh: STAT1 signaling inhibition | actives 0.35% (n = 200,000) | inhibition, % at 5.5 µM | NIH 3T3 STAT1-luciferase reporter, IFN-gamma, luminescence;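 active means inhibition above a set limit, the mean inhibition across all tested compounds plus 3 SD, cut at about 34% in these data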;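 further: 0% = IFN-gamma with DMSO and 100% = IFN-gamma with 300 µM nifuroxazide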
# HSF1 inh: HSF1 inhibition. NIH3T3-HGL HSE-luciferase, MG132-induced, luminescence 8 h; hits give low values. activity change, negative = inhibition, % at 7.5 µM (by protocol). actives 0.77% (n = 300,000). AID 2098;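 active means more than half of replicate wells show activity change below -50%, luminescence cut by over half; inconclusive means some wells, but at most half, below -50%; inactive means no replicate well below -50%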;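 further: luciferase reports HSF-1 transcriptional activity via heat shock element; 0% = median of DMSO wells and -100% = zero luminescence signal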
# STAT3 blocker: reduces IL-6 driven STAT3 reporter signal; actives 0.89% (n = 190,000); inhibition, % at 5.5 µM; U3A cells, IL-6 STAT3-luciferase reporter, luminescence; host cell line lacks STAT1;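 active means inhibition above the mean inhibition across all screened compounds plus 3 SD, cut at about 44% in these data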;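 further: 0% = DMSO only wells and 100% = 100 µM nifuroxazide control wells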
# HSP90 refold inh: HSP90 refolding inhibition in rabbit reticulocyte lysate. actives 0.91% (n = 290,000). inhibition, % at 5.6 µM. luciferase refolding luminescence, 3 h;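 active means inhibition above the screen-wide mean plus 3 SD, computed separately per campaign, cut at about 16% in these data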;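 further: 0% = DMSO wells and 100% = 60 µM geldanamycin wells; inhibitors lower the luminescence because luciferase stays unfolded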
# PPC-1+TRAIL kill: kills PPC-1 cancer cells in the presence of TRAIL. PPC-1 cells + TRAIL, ATPLite viability luminescence. cell killing (% activity), % at 4 µM or 5 µM. actives 0.41% (n = 220,000);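 active means cell killing above 50% in the first pass at 4 µM, then a duplicate retest at 5 µM averaging 50% or more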;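 further: plate controls were cells with TRAIL plus DMSO for no effect and medium-only wells lacking cells for full effect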
# TRAIL sens C8: sensitizes caspase-8 expressing cells to TRAIL; NB7+C8 cells + TRAIL, ATPlite viability luminescence; inhibition (viability loss, TRAIL sensitization), % at 10 µM; actives 1% (n = 360,000); AID 624354;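 active means compounds causing at least 50% loss of cell viability in the single-dose screen, relative to plate controls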
# HSP90 confirm: HSP90 inhibition, confirmation assay. shares compounds with HSP90 refold inh. rabbit reticulocyte lysate, luciferase refolding luminescence, 3 h. inhibition, % at 5.9 µM. actives 64% (n = 2,300); in the data active means inhibition above about 18%;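 further: 0% = vehicle wells and 100% = reference inhibitor wells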
# FLuc counter: counter-screen for HSP90 inhibitors: inhibitors of firefly luciferase; shares compounds with HSP90 refold inh; purified native firefly luciferase, luminescence; inhibition, % at 5.9 µM; actives 48% (n = 2,300); AID 1847;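 active means inhibition above the mean inhibition of all tested sample wells plus 3 SD, cut at about 10% in these data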;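 further: 0% = DMSO with luciferase and 100% = wells lacking luciferase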
# Target sequence (P08659 whole entry, looked up): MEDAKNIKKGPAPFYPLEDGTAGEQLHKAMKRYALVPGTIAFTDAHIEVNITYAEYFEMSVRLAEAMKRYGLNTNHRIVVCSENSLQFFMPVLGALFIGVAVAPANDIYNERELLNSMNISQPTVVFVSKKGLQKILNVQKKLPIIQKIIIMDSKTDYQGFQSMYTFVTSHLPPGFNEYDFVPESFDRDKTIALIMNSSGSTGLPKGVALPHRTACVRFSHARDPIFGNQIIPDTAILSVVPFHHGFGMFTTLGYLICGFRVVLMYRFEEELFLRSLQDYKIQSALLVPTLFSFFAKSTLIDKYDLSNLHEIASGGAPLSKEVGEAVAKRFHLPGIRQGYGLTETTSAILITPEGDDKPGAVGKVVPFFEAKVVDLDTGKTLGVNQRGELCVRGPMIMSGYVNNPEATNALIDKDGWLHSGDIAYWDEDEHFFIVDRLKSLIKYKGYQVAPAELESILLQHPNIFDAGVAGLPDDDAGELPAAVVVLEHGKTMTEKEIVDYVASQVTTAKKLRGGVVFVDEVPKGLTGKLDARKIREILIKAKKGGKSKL
# An asterisk follows results filed as active; ? = inconclusive; nt = no result shown.
SMILES,STAT1 inh,HSF1 inh,STAT3 blocker,HSP90 refold inh,PPC-1+TRAIL kill,TRAIL sens C8,HSP90 confirm,FLuc counter
O=C(N/N=C/c1cccnc1)NC12CC3CC(CC(C3)C1)C2,nt,0.0,nt,31.8*,2.5,-5.0,6.3,0.8
COc1cccc(-c2cc(C(F)(F)F)n3nc(N)nc3n2)c1,4.0,-7.2,10.3,0.4,12.8,3.9,nt,nt
O=C(Nc1nnc(-c2ccc(Cl)cc2)o1)C1CCCCC1,nt,0.7,nt,nt,3.5,1.2,nt,nt
COc1ccc2cc(-c3ccccc3)ncc2c1,nt,35.3,nt,20.2*,nt,62.3*,23.7*,10.3*
CCC(C)N(C(=O)CSc1nc(-c2cccs2)nc2ccccc12)C1CCS(=O)(=O)C1 (stereo not given),nt,nt,nt,nt,nt,21.4,nt,nt
N=c1sccn1CC(=O)Nc1ccc([N+](=O)[O-])cc1Cl,nt,nt,nt,20.9*,15.4,-9.1,4.3,3.7
CCC1(C)CC(C#N)(C#N)C(=O)NC1=O (stereo not given),nt,nt,nt,nt,nt,4.1,nt,nt
CC(=O)N(CCN1CCOCC1)Cc1cc2cc3c(cc2nc1Cl)OCO3,10.4,-3.8,-4.4,23.9*,13.7,-2.0,-6.6,-7.5
COc1cccc(CNC(=O)[C@@H]2CCCN2C(=O)[C@@H]2CCCN2C(=O)OC(C)(C)C)c1,nt,nt,nt,nt,nt,3.5,nt,nt
Cc1[nH]c2ccccc2c1C(C#N)(C#N)C1C(=O)c2ccccc2C1=O,nt,4.8,nt,77.1*,17.9,14.3,78.8*,-24.4
O=C(O)c1cccc(NS(=O)(=O)c2ccc3c(c2)C(=O)c2ccccc2C3=O)c1,nt,2.9,nt,22.2*,3.6,16.3,6.5,-4.2
CC1Oc2ccccc2C=C1/C=N/Nc1ccc(C(=O)O)cc1 (stereo not given),nt,-20.5,nt,33.6*,-15.4,-27.7,41.3*,24.8*
COc1cc(C(O)c2nc(-c3ccccc3OC)cs2)ccc1F (stereo not given),nt,nt,nt,nt,nt,-0.2,nt,nt
Nc1cccnc1S(=O)(=O)c1cccc(C(F)(F)F)c1,nt,-5.1,nt,nt,nt,-19.4,nt,nt
O=C1CC(N2CCN(c3ccc(C(=O)c4ccc(F)cc4)cc3)CC2)C(=O)N1 (stereo not given),-0.4,1.6,9.5,1.4,14.6,12.9,nt,nt
COc1ccc(OCc2cccc(C(=O)Nc3cc(C)on3)c2)cc1,58.0*,-17.6,69.0*,40.3*,20.6,12.1,65.4*,58.5*
O=C(ONc1ccc(N=NC(=O)c2ccccc2O)cc1)c1ccccc1,2.0,-2.4,13.7,-3.3,25.1,29.5,nt,nt
CN1C(=O)S/C(=C/c2ccc(OCc3cccc(C(=O)O)c3)cc2)C1=O,nt,1.6,nt,46.5*,nt,13.8,50.2*,-3.3
CCOC(=O)[C@]12CCCC=C1N(Cc1ccco1)C(=O)[C@H](CC(=O)N1CCOCC1)C2,nt,nt,nt,nt,nt,-13.5,nt,nt
CC(=O)Nc1ccc(-c2cn3ccsc3n2)cc1,-39.8,10.0,26.3,1.1,33.6,36.4,nt,nt
Cc1nc(N)sc1-c1csc(NCc2ccccc2)n1,-4.4,3.5,5.9,56.4*,14.7,-12.7,6.3,-5.1
COc1ccc2[nH]c(-c3ccc(C)cc3)cc(=O)c2c1,-26.6,2.4,39.5,25.2*,72.7*,84.5*,55.8*,32.6*
O=C(COc1ccc(Cl)cc1)NCc1nnc(SCC(=O)Nc2ccccc2)o1,13.2,11.3,6.2,36.8*,-13.3,3.2,-1.0,-6.2
COc1ccc(NC2=C(C(C)=O)C(c3ccc(OC)cc3)C(C(C)=O)C(C)(O)C2)cc1 (stereo not given),13.8,-1.3,6.8,30.6*,-1.0,-19.8,4.1,1.1
CCCCNC(=O)Nc1nc2ccccc2s1,-57.3,9.0,4.7,1.6,-7.6,9.5,nt,nt
SMILES,STAT1 inh,HSF1 inh,STAT3 blocker,HSP90 refold inh,PPC-1+TRAIL kill,TRAIL sens C8,HSP90 confirm,FLuc counter
C/C(=N\NC(=O)c1nnn(-c2nonc2N)c1CSc1ccc(C)cc1)c1cccnc1,nt,nt,nt,nt,nt,-12.8,nt,nt
CC(C)S(=O)(=O)C1=NSC2=NC(=O)/C(=C\c3ccc(-c4ccccc4)o3)C(=N)N21,1.7,-2.6,9.4,1.0,20.3,-0.1,nt,nt
Cc1cc(C(=O)COC(=O)c2ccccc2O)c(C)n1Cc1cccs1,74.7*,-89.7*,104.3*,82.2*,-1.6,89.9*,86.4*,84.5*
CC(C)S(=O)(=O)C1=NSC2=NC(=O)/C(=C\c3ccc(-c4cccc(C(=O)O)c4)o3)C(=N)N21,-4.3,nt,0.5,26.6*,31.1,-1.5,-0.9,-10.5
Cc1cccc(S(=O)(=O)NC(=O)C2(C)CCN2C(=O)Cc2cccs2)c1 (stereo not given),nt,nt,nt,nt,nt,-14.1,nt,nt
Cc1cc(C(=O)CSc2nnc3ccccn23)c(C)n1-c1ccccc1,67.3*,-81.2*,96.5*,61.8*,32.9,52.6*,86.4*,78.8*
CCOc1ccc(NC(=O)c2ccc3c(=O)n(-c4ccc(OC)cc4OC)c(=S)[nH]c3c2)cc1,nt,-80.9*,nt,69.1*,nt,20.7,8.2,-3.8
O=C(Nc1nc(-c2ccc3c(c2)OCCO3)cs1)c1ccco1,nt,30.6,nt,18.1*,nt,47.3,20.4*,9.9*
N/C(=N\NC(=O)Nc1ccccc1)c1ccccn1,nt,-36.1,nt,31.7*,5.1,13.4,8.6,-1.4
Cn1ccc(C(=O)Nc2ccc3c(c2)OCCO3)n1,nt,-0.9,nt,12.3,nt,39.4,nt,nt
COc1ccc(CCCNC(=O)C2(C)Cc3c(-c4cccc(C(N)=O)c4)ccnc3O2)cc1 (stereo not given),nt,nt,nt,nt,nt,0.1,nt,nt
Cc1cc(C(=O)CN2C(=O)c3ccccc3S2(=O)=O)c(C)n1C(C)C,nt,nt,nt,nt,nt,27.1,nt,nt
COc1ccc(C(=O)CSc2ccccc2C(=O)O)cc1,-16.6,12.2,19.7,31.8*,27.6,2.6,32.4*,-6.6
CC1(C(=O)NCc2ccc(Cl)cc2)CCN1C(=O)c1cccc(F)c1 (stereo not given),nt,nt,nt,nt,nt,-3.1,nt,nt
O=C(Nc1cccc(NC(=O)c2ccc([N+](=O)[O-])o2)c1)c1ccco1,nt,66.3,nt,1.7,nt,-11.4,nt,nt
Nc1c(C(=O)Nc2ccccc2)nnn1-c1ccc2c(c1)OCCO2,nt,9.7,nt,23.6*,nt,45.6,44.6*,31.0*
COc1ccc(C2CC(c3ccc(Cl)cc3)n3nc(N)nc3N2)cc1 (stereo not given),1.2,-11.1,8.9,0.5,15.2,-4.8,nt,nt
Cc1ccc(CN2C(=O)CSCC2(C)C(=O)NCc2ccccc2)cc1 (stereo not given),nt,nt,nt,nt,nt,14.7,nt,nt
CCOC(=O)C1=CCN(S(=O)(=O)c2ccccc2Cl)C1c1cccc(C)c1 (stereo not given),nt,nt,nt,nt,nt,-8.6,nt,nt
COc1ccc(OCc2cccc(C(=O)Nn3cc([N+](=O)[O-])cn3)c2)cc1,87.5*,-53.6*,49.1*,18.4*,37.0,27.7,61.9*,27.5*
COc1ccc(C[C@H]2CN3C(=NC[C@@H]3C(C)C)N2CCNC(=O)c2ccc(C)c(Br)c2)cc1,20.0,11.3,nt,18.0*,16.0,31.3,3.3,-7.0
O=[N+]([O-])c1ccccc1COc1ccc(Cl)c2cccnc12,nt,11.4,nt,21.4*,nt,15.8,48.4*,31.5*
